LASV entry inh = Lassa virus entry inhibition; actives 1.2% (n = 300,000); Lassa virus pseudotype entry inhibition, cell reporter; Potency, µM (highest dose often 37.9 µM), for inactives: at the top dose activity change, negative = inhibition, actives largely listed as inhibitors; calls by dose curve; tested in HEK293 cells; note: potency is the fitted concentration of half-maximal effect; nearly all actives have a fitted effect of over 50% in size
FBPA Giardia inh = blocks Giardia fructose-bisphosphate aldolase activity. A8B2U2. purified Giardia FBPA. Potency, µM (titrated, usually from 59.6 µM), without a hit: at the top dose activity, negative = inhibition, actives largely listed as inhibitors. actives 0.71% (n = 290,000); note: potency is the fitted concentration of half-maximal effect; nearly all actives have a fitted effect of over 55% in size
Target sequence (A8B2U2 whole entry, looked up): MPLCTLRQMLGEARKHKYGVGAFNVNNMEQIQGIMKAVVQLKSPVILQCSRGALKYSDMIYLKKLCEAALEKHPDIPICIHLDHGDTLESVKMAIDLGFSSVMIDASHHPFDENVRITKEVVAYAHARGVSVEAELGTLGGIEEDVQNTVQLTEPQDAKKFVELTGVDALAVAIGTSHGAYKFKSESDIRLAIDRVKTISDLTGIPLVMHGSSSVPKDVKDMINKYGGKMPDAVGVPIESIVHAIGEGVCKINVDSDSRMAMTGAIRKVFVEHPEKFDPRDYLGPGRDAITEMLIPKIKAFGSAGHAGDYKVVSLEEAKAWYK
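Giardia FBPA (40 nM reagent) was preincubated 10 min at RT with compound (up to 57.5 uM final), then substrate plus GAPDH/TPI/NAD/arsenate coupling system with diaphorase/resazurin was added; resorufin fluorescence (525/598 nm) was read after 20 min.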
FMDV inh = blocks foot and mouth disease virus. FMDV antiviral cell-based qHTS. Potency, µM (titrated, usually from 57.9 µM), for inactives: top-dose activity change, negative = inhibition, hits mostly inhibitors. actives 1.2% (n = 410,000); calls by dose curve; tested in HEK293T cells; note: read-out not given here; potency is the fitted concentration of half-maximal effect; nearly all actives have a fitted effect of over 45% in size
MARV entry inh = inhibitors of Marburg virus binding or cell entry; Marburg virus pseudotyped entry inhibition, cell reporter; Potency, µM (highest dose often 37.8 µM), inactives show at the highest dose activity change, negative = inhibition, hits mostly inhibitors; actives 1.8% (n = 300,000); AID 540276; calls by dose curve; tested in HEK293 cells; note: potency is the fitted concentration of half-maximal effect
HCMV inh = inhibitors of human cytomegalovirus | actives 4.5% (n = 410,000) | HFF cells, HCMV-luciferase reporter, 72 h; hits give low values | activity change, negative = inhibition, % at 57.5 µM | AID 1259415; in the data active = activity change below about -60%; inconclusive = no clear call, values can overlap the other calls; inactive = above about -39%
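Compounds were evaluated in HFFs infected with an HCMV luciferase reporter virus (MOI 1 PFU/cell). Luciferase in lysates collected 72 h post infection served as the replication measure.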
HCV inh = blocks hepatitis C virus | Huh7.5.1 HCVcc-Cre infection, luciferase reporter, 44 h | Potency, µM (top dose mostly 41.8 µM), for inactives: top-dose activity change, negative = inhibition, hits mostly inhibitors | actives 3.4% (n = 340,000) | AID 651820; note: potency is the fitted concentration of half-maximal effect
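1,000 cells/well; 4 h culture; + compound; + HCVcc-Cre (~0.5 moi); 44 h; luciferase substrate, RT 15 min; read 15 sec.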
* hit, by the source's call; ? = inconclusive; / = no result shown; ! = not confirmed by another sample; [ ] = another dose, or the depositor's remark. In the library only some 8.3% were active in any assay of this set; here they are far more common. Unless noted, calls come from the whole dose curve; as a rule, active = well fitted curve in the direction sought with a large enough effect; inconclusive = small, poorly fitted or top-dose-only effect, or another doubt; inactive = no such curve, though single readings can be large; an effect the other way counts as inactive or inconclusive. % is set by controls: 0 for no effect and ±100 for the full control effect.

SMILES | LASV entry inh | FBPA Giardia inh | FMDV inh | MARV entry inh | HCMV inh | HCV inh
Cc1oc(-c2ccccc2Cl)nc1CSc1nncn2c1cc1occc12 | 22%[46.1 µM] | / | -16% | / | -1 | /
O=C(c1ccc(Cn2c(=O)[nH]c3ccccc3c2=O)cc1)N1CCN(c2ccc(Cl)cc2)CC1 | -18% | 1% | -27% | ? | ? | 11µM*
O=c1oc2ccccc2cc1-c1nc2c(s1)CCCC2 | 2.9µM* | 4% | -25% | ? | -21 | -18%
CCN(CC)S(=O)(=O)c1cccc(-n2c(O)c(C=Nc3ccccc3C(=O)O)c3ccccc3c2=O)c1 | / | -3% | -11% | / | -79* | ?
COc1ccc(Cn2nnnc2CN2CCC(c3nc4ccccc4s3)CC2)cc1 | ? | 0% | 20µM* | ? | -70* | 25µM*
NC(=NCc1ccccc1)NC(=O)c1nc(Cl)c(N)nc1N | 14% | -4% | 0% | 10µM*! | 14 | -17%
O=C(c1ccco1)N1CCC2(CCCN(c3ncccn3)C2)CC1 | / | 2% | -14% | / | / | /
N[C@@H](Cn1ccc(=O)c(O)c1)C(=O)O | ? | / | / | 1% | / | /
CCSc1nc(COC(=O)NC)c(COC(=O)NC)n1C | -18% | / | -14% | ? | -4 | 11%
Cn1cc([N+](=O)[O-])c(C(=O)Nc2cc(Oc3ccccc3)cc([N+](=O)[O-])c2)n1 | ? | -4% | ? | ? | -99* | ?
CC1(C(=O)NCCc2ccccc2)Cc2c(-c3cccc(C(F)(F)F)c3)ccnc2O1 (stereo not drawn) | / | / | -21% | / | -62* | /
CC(C)c1cccc2c([Si](C)(C)C)c3c(nc12)-c1cccc(=O)n1C3 | / | -5% | / | / | / | /
Cc1ccc(N(C)S(=O)(=O)c2ccc3[nH]c(=O)ccc3c2)cc1 | 7%[46.1 µM] | / | 4% | / | -8 | /
COc1ccc(C2=NOC(Cn3nc(C(=O)NCc4cccs4)cc3-c3ccccc3)C2)cc1 (stereo not drawn) | / | / | -6% | / | -15 | 10µM*
Cc1cc(N(CCCl)CCCl)ccc1C=Cc1ccncn1 | ? | / | -27% | 4µM* | ? | ?
Cc1ccc(S(=O)(=O)c2cc3c(=O)n4cccc(C)c4nc3n(C3CCCCC3)c2=N)cc1 | 1%[46.1 µM] | -3% | -5% | 9%[46.1 µM] | / | -15%
Cc1cccc(NC(=O)Cn2nnc(C(=O)NCc3cccs3)c2N)c1 | -27%[46.1 µM] | / | 1% | 5%[46.1 µM] | 9 | /
CCOC1(OCC)C(c2ccc(N)cc2)C(C#N)(C#N)C1(OCC)OCC (stereo not drawn) | -3% | -9% | ? | ? | 50 | 19%
Cc1ccc2[nH]c(=O)c(Cc3ccccc3)c(O)c2c1 | -16% | -1% | -16% | 2%[46.1 µM] | -40 | 3%
COc1ccc(C)cc1NC(=O)NCc1ccc2c(c1)CCN2C(=O)c1ccccc1 | ? | / | ? | / | -92* | /
COc1cccc(-n2c(SC)nnc2C2CCN(Cc3nc4ccccc4s3)CC2)c1 | / | / | -13% | / | / | /
COc1ccccc1N1CCN(C(c2cc3cc(C)ccc3[nH]c2=O)c2nnnn2C2CCCC2)CC1 (stereo not drawn) | ? | ? | 4% | ? | -4 | -12%
Cc1cccc(Cn2nnc3c(=O)[nH]c(C4CCN(C(=O)c5ccc(F)cc5)CC4)nc32)c1 | -15%[46.1 µM] | / | 5% | -11%[46.1 µM] | 13 | /
Cc1ccc(C)c(CN2C(=O)c3ccccc3S(=O)c3ccc(C(=O)N4CCN(c5ccccn5)CC4)cc32)c1 (stereo not drawn) | ? | -9% | -25% | ? | -98* | 11µM*
CC(=O)c1ccc(NC(=O)CSc2nc(C3CC3)nc3ccccc23)cc1 | ? | 0% | -4% | ? | 26 | -23%
SMILES | LASV entry inh | FBPA Giardia inh | FMDV inh | MARV entry inh | HCMV inh | HCV inh
CCN(CCCNC(=O)c1nn(-c2ccc(OC)cc2)c(=O)c2c1c1ccccc1n2C)c1ccccc1 | 6%[46.1 µM] | / | -22% | -25%[46.1 µM] | 13 | /
O=C(c1cc(C(F)(F)F)cc(C(F)(F)F)c1)N1CCC2(CC1)CN(c1ccccn1)C2 | / | -5% | ? | / | / | /
O=C(CN1CCCC1)N/N=C/c1c(O)ccc2ccccc12 | / | -27% | -17% | / | 33 | 7.9µM*
CCNC(=O)C1CCN(S(=O)(=O)c2ccc3c(c2)CCCN3C(C)=O)CC1 | 16%[46.1 µM] | / | -12% | / | -9 | /
CC(C)N1CCC(N2CCN(C3CCCC3)CC2CCO)CC1 (stereo not drawn) | 14% | 0% | -1% | -11%[46.1 µM] | -11 | 4%
CC(C)(C)NC(=O)C(c1ccc(O)cc1)N(C(=O)Cn1nnc(-c2ccc(F)cc2)n1)c1ccccc1F (stereo not drawn) | / | -5% | -1% | / | -12 | 4.5µM*
CCN(CC)c1cc(C)c2cc(NC(=O)/C=C/c3ccccc3Cl)ccc2n1 | -18%[46.1 µM] | / | -16% | -20%[46.1 µM] | -107* | /
CCc1cccc(NC(=O)C2CCCN2S(=O)(=O)c2ccc3nc(-c4ccccc4)[nH]c3c2)c1 (stereo not drawn) | -24%[46.1 µM] | / | -24% | / | -60* | /
O=C(NCCn1ccc2ccccc21)c1cccc([N+](=O)[O-])c1 | 4% | -3% | -3% | 9%[46.1 µM] | -80* | -21%
Cn1c(-c2ccc(Cl)cc2)cnc1NCc1cc2c(cc1[N+](=O)[O-])OCO2 | ? | -26% | -8% | ? | -26 | ?
OCC[C@H]1C[C@H](O)[C@@H](O)[C@]2(CCc3ccccc3CO2)O1 | / | / | -21% | / | 6 | 0.56µM*
COC(=O)c1cc(Sc2c(Cl)cccc2Cl)ccn1 | -24% | 0% | -14% | 11µM* | -39 | 14%
CCCCCCCCCCCCCCCCOCC(CO)OC(C)=O (stereo not drawn) | / | 3% | -8%[6.7 µM] | / | / | /
O=C(Nc1nnc(SCc2ccc(F)cc2)s1)c1ccccn1 | ? | ? | -10% | ? | -99* | ?
CCOC(=O)N1CCc2c(sc(NC(=O)Cc3ccccc3)c2C(=O)c2ccc(OC)cc2)C1 | / | -8% | ? | / | 23 | ?
Cc1c(C(=O)NCC2CC2)sc2ncnc(NCCN3CCCCC3)c12 | / | / | -20% | / | / | /
CCN1C(=O)[C@H]2[C@@H](c3ccc(-c4cccc(Cl)c4)c(OC)c3)N[C@@](Cc3ccccc3)(C(=O)OC)[C@H]2C1=O | / | / | -22% | / | 67 | 0%
CCCN(CCC)S(=O)(=O)c1ccc(C(=O)Nc2nc3c(s2)CCc2ccccc2-3)cc1 | ? | 0% | -25% | ? | -72* | 23%
CC(=O)/C(=C/c1ccc(N(C)C)cc1)C(=O)c1ccccc1 | -15% | -1% | ? | 16% | -22 | -17%
Cc1ccc(C)c(NC(=O)c2cc(S(=O)(=O)N3CCCc4ccccc43)ccc2F)c1 | -29%[46.1 µM] | / | -27% | / | -62* | /
CCc1ccc(-c2cn(-c3nc(C)cc(C)n3)c(=N)o2)cc1 | 16µM* | 4% | -23% | ? | -101* | 22µM*

Assay outcomes from PubChem BioAssay.
